Consider two compounds from ChEMBL document CHEMBL1961873, “Compounds: GSK PKIS; Assays: Nanosyn kinase panel” (2012).

In assay [1] the target is T1, Inhibitor of nuclear factor kappa-B kinase subunit epsilon (Homo sapiens) (UniProt Q14164).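 Also: reported values are averaged percent inhibition figures against human IKKε.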
T1 sequence (whole entry): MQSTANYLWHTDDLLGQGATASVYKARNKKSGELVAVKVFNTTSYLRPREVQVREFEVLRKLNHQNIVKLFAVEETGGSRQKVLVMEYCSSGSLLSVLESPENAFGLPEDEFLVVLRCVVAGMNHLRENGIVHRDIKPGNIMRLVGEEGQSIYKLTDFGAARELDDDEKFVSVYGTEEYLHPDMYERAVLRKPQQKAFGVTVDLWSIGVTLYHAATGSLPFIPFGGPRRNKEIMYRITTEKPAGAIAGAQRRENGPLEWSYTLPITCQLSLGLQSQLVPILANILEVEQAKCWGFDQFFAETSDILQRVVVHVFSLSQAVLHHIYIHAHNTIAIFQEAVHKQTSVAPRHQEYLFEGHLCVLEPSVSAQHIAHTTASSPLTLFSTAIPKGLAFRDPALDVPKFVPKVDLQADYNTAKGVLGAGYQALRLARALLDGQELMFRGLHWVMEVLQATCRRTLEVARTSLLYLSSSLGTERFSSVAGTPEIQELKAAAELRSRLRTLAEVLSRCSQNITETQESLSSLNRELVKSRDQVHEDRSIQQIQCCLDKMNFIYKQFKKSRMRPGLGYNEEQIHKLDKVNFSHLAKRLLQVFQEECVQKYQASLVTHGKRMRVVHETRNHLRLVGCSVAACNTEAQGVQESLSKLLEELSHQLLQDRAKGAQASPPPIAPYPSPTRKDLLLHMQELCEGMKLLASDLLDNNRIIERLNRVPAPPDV
Conditions: at 1 µM.

Assay [2] deals with T2, Serine/threonine-protein kinase Nek1 (Homo sapiens) (UniProt Q96PY6).
T2 sequence (whole entry): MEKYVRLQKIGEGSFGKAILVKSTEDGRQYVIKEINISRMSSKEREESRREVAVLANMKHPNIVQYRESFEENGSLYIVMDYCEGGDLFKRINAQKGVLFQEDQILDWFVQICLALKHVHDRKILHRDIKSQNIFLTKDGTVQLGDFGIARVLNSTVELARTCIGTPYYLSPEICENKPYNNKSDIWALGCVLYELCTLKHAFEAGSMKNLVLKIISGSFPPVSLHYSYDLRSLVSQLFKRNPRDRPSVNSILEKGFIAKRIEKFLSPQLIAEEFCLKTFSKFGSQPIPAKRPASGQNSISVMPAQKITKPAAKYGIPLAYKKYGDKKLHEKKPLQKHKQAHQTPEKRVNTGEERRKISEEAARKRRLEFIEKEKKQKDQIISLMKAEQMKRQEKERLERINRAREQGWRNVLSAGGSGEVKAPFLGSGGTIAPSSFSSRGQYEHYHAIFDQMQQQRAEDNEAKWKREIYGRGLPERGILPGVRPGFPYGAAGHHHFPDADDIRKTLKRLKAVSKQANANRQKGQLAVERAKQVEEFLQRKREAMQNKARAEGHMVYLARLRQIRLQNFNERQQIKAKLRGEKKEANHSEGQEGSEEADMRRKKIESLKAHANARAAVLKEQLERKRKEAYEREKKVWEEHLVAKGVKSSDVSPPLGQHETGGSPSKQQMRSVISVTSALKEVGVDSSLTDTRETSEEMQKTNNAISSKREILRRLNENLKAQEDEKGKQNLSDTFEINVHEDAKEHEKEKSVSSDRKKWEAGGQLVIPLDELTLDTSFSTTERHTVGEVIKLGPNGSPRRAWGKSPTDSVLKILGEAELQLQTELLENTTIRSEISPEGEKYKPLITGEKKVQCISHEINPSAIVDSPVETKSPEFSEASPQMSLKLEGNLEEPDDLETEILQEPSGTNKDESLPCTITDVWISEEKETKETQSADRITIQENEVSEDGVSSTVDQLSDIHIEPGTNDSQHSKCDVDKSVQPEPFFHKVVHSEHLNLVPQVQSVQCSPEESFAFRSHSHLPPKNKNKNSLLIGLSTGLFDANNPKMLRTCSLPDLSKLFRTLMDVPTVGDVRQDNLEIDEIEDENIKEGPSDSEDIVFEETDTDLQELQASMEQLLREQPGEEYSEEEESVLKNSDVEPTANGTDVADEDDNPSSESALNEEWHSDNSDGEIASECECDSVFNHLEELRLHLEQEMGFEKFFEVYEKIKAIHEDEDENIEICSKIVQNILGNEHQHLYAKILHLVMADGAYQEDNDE
The conditions noted are these: at 0.1 µM.

Assay [3] addresses T2, Serine/threonine-protein kinase Nek1 (Homo sapiens). The conditions noted are these: at 1 µM.
Assay [4] concerns the target T3, Serine/threonine-protein kinase Nek2 (Homo sapiens) (UniProt P51955).
T3 sequence (whole entry): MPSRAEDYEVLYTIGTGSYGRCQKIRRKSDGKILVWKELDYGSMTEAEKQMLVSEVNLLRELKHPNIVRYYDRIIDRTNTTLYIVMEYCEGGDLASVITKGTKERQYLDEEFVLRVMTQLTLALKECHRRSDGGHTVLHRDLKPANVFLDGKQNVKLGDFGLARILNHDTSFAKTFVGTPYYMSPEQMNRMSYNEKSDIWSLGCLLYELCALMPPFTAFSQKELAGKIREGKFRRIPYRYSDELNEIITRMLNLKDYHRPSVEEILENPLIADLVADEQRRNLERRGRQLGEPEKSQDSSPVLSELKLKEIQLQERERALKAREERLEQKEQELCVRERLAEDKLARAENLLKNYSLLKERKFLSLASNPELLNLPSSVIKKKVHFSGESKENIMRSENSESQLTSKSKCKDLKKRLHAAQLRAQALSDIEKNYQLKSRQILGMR
Conditions: at 0.1 µM.

Assay [5] deals with T3, Serine/threonine-protein kinase Nek2 (Homo sapiens). Conditions: at 1 µM.
Assay [6] concerns the target Serine/threonine-protein kinase Nek6 (Homo sapiens) (UniProt Q9HC98). Conditions: at 0.1 µM.
Assay [7] shares this target. Conditions: at 1 µM.
Assay [8] has as its target Serine/threonine-protein kinase Nek7 (Homo sapiens) (UniProt Q8TDX7). Conditions: at 0.1 µM.
For assay [9] the target is unchanged. Conditions: at 1 µM.
Assay [10] addresses T4, Serine/threonine-protein kinase Nek9 (Homo sapiens) (UniProt Q8TD19).
T4 sequence (whole entry): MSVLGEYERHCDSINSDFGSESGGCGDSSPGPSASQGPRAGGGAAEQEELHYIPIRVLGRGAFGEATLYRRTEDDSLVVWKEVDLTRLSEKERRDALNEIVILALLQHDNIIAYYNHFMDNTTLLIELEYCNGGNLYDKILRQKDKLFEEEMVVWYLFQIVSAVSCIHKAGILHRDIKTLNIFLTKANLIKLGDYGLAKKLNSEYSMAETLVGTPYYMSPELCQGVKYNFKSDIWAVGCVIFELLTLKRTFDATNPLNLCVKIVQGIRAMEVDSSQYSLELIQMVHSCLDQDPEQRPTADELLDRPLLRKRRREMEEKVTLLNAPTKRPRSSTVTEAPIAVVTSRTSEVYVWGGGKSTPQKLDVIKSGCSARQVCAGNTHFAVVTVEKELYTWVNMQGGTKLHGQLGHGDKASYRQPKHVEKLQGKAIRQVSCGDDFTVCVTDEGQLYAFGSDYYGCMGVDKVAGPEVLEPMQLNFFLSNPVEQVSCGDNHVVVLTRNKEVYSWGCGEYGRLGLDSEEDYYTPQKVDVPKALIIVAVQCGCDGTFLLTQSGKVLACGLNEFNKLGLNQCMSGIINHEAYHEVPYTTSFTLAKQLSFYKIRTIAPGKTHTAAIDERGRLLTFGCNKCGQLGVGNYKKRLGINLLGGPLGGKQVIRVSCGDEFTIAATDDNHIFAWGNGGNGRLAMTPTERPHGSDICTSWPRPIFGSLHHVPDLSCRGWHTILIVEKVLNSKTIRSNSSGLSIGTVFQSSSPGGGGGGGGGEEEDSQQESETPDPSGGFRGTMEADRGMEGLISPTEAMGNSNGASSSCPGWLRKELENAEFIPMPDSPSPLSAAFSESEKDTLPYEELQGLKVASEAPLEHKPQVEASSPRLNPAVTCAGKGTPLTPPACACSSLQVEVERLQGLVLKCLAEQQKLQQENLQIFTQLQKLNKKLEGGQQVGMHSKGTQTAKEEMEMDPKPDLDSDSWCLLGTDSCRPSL
Conditions: at 0.1 µM.

Assay [11] concerns the target T4, Serine/threonine-protein kinase Nek9 (Homo sapiens). The conditions noted are these: at 1 µM.
Assay [12] deals with Serine/threonine-protein kinase PLK1 (Homo sapiens) (UniProt P53350). The conditions noted are these: at 0.1 µM.
Sequence of Serine/threonine-protein kinase PLK1 (Homo sapiens) (P53350 whole entry): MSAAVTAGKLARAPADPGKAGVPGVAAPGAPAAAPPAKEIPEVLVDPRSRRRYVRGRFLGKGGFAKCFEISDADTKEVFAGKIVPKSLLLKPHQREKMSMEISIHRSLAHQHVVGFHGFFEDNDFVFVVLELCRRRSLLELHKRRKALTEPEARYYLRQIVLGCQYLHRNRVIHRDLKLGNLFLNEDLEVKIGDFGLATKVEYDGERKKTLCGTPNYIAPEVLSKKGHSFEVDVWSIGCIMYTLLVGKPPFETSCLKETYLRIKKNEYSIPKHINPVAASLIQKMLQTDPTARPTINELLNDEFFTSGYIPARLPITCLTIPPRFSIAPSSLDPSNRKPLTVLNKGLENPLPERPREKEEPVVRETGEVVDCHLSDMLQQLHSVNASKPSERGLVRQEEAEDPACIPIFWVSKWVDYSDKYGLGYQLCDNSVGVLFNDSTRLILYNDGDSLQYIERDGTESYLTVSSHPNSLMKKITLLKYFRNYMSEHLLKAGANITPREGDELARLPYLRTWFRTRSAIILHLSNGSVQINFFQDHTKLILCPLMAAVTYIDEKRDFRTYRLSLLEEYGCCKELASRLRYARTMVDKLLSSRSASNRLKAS
The target is the same in assay [13]. The conditions noted are these: at 1 µM.
In assay [14] the target is T5, Dual specificity protein kinase TTK (Homo sapiens) (UniProt P33981).
T5 sequence (whole entry): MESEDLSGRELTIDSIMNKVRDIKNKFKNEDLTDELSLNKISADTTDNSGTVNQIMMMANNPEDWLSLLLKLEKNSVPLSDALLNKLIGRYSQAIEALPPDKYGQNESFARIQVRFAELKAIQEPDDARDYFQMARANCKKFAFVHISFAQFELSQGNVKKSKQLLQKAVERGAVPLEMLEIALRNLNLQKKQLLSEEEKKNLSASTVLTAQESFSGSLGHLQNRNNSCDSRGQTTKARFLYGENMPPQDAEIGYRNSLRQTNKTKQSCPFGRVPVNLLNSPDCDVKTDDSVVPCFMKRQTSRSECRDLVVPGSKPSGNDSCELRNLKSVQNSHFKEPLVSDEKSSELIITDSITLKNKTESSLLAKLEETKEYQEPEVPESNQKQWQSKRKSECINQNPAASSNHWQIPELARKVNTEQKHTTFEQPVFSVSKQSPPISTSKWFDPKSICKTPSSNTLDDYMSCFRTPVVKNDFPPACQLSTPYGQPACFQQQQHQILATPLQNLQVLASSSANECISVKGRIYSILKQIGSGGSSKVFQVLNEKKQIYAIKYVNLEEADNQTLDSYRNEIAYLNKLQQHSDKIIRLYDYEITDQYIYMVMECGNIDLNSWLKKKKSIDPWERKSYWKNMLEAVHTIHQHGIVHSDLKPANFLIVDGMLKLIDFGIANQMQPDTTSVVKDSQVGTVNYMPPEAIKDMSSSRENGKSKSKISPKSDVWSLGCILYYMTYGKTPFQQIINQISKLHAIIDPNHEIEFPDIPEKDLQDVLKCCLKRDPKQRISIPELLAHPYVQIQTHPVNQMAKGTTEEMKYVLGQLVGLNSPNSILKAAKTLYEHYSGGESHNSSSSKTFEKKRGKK
Conditions: at 0.1 µM.

For assay [15], the system named is T6, Receptor-type tyrosine-protein kinase FLT3 (Homo sapiens), P36888 [D835Y].
T6 sequence (whole entry): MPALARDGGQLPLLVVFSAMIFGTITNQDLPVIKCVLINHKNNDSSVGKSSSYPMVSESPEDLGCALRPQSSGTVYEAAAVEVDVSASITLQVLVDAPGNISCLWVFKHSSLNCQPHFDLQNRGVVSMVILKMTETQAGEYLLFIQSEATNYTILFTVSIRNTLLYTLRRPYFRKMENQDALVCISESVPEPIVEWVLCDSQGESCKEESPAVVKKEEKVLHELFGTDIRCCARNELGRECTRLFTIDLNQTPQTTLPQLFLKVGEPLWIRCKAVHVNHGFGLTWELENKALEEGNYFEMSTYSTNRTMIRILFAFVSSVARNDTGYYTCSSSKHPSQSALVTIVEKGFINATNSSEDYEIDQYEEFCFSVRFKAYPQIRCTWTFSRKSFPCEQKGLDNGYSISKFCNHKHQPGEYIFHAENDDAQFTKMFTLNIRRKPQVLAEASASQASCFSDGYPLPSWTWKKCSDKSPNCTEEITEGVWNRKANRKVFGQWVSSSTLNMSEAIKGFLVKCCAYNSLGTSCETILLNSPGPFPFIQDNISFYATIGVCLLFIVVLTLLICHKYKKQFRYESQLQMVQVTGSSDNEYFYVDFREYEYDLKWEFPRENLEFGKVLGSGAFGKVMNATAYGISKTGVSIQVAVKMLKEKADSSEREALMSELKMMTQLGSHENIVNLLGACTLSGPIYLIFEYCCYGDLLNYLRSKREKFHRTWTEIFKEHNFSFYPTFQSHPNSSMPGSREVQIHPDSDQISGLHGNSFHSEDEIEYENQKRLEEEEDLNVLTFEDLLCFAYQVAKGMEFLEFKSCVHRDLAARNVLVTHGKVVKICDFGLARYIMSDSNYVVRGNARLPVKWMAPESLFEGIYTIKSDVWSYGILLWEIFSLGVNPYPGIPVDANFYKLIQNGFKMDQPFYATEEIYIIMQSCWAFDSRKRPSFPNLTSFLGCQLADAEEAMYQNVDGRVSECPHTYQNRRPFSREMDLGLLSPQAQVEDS
Conditions: at 1 µM.

Assay [16] concerns the target Vascular endothelial growth factor receptor 3 (Homo sapiens) (UniProt P35916). The conditions noted are these: at 0.1 µM.
The target is the same in assay [17]. Conditions: at 1 µM.
Assay [18] concerns the target Macrophage colony-stimulating factor 1 receptor (Homo sapiens) (UniProt P07333). Conditions: at 0.1 µM.
For assay [19] the target is unchanged. Conditions: at 1 µM.
In assay [20] the target is Tyrosine-protein kinase Fyn (Homo sapiens) (UniProt P06241). The conditions noted are these: at 0.1 µM.
Sequence of Tyrosine-protein kinase Fyn (Homo sapiens) (P06241 2-537 limits assumed): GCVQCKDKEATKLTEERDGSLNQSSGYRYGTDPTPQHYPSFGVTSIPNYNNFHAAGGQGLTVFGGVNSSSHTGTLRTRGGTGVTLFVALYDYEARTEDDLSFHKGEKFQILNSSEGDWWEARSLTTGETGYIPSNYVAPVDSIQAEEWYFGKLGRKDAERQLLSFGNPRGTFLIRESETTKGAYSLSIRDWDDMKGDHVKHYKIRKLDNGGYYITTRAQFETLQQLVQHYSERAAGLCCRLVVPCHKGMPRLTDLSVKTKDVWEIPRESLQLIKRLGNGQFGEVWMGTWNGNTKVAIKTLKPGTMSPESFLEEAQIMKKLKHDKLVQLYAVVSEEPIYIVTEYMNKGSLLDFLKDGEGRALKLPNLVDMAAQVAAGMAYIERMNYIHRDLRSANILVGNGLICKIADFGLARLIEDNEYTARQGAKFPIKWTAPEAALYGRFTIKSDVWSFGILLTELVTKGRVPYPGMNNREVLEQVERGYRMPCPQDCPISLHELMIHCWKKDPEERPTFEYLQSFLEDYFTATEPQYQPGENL

Sequence of Macrophage colony-stimulating factor 1 receptor (Homo sapiens) (P07333 whole entry): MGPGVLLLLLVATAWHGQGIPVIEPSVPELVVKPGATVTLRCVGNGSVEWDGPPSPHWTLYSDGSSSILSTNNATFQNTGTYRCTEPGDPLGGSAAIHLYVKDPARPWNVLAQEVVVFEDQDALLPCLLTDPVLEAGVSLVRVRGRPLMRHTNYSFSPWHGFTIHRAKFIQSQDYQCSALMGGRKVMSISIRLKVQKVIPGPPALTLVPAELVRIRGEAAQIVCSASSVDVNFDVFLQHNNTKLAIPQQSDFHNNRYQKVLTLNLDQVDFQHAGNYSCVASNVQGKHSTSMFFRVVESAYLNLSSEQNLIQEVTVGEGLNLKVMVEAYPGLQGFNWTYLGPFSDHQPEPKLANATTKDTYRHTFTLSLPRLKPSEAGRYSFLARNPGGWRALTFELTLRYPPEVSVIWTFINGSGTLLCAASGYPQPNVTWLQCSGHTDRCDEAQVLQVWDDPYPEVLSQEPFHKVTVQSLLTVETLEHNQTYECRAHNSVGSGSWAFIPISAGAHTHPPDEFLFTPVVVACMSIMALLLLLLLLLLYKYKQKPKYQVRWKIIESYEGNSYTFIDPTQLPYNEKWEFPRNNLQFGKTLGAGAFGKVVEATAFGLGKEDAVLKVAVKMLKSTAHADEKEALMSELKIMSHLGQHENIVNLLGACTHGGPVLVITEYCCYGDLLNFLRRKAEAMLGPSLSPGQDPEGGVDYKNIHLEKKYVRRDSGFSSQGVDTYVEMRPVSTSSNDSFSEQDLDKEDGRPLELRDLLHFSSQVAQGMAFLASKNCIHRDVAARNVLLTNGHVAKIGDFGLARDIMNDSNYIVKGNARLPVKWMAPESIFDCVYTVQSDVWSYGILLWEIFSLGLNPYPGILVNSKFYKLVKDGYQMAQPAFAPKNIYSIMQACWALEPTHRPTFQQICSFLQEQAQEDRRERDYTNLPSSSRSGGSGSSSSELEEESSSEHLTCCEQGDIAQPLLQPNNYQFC
Sequence of Serine/threonine-protein kinase Nek7 (Homo sapiens) (Q8TDX7 whole entry, looked up): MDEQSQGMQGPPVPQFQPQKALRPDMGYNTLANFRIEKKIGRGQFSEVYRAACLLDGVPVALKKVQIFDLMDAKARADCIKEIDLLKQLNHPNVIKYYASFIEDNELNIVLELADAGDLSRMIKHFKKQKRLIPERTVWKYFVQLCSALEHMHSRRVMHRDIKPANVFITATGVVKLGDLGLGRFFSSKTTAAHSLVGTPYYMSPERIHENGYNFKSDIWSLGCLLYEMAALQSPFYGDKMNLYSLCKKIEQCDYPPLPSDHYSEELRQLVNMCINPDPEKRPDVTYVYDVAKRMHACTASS
Sequence of Serine/threonine-protein kinase Nek6 (Homo sapiens) (Q9HC98 whole entry): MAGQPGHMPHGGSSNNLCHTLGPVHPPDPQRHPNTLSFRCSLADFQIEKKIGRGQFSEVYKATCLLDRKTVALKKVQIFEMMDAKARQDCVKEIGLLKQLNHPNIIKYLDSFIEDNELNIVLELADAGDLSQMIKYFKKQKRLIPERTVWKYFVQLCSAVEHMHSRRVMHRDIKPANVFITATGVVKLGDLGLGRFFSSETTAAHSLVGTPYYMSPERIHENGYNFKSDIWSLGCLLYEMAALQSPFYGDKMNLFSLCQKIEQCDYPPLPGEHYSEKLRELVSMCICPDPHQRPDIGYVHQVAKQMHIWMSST
Sequence of Vascular endothelial growth factor receptor 3 (Homo sapiens) (P35916 whole entry): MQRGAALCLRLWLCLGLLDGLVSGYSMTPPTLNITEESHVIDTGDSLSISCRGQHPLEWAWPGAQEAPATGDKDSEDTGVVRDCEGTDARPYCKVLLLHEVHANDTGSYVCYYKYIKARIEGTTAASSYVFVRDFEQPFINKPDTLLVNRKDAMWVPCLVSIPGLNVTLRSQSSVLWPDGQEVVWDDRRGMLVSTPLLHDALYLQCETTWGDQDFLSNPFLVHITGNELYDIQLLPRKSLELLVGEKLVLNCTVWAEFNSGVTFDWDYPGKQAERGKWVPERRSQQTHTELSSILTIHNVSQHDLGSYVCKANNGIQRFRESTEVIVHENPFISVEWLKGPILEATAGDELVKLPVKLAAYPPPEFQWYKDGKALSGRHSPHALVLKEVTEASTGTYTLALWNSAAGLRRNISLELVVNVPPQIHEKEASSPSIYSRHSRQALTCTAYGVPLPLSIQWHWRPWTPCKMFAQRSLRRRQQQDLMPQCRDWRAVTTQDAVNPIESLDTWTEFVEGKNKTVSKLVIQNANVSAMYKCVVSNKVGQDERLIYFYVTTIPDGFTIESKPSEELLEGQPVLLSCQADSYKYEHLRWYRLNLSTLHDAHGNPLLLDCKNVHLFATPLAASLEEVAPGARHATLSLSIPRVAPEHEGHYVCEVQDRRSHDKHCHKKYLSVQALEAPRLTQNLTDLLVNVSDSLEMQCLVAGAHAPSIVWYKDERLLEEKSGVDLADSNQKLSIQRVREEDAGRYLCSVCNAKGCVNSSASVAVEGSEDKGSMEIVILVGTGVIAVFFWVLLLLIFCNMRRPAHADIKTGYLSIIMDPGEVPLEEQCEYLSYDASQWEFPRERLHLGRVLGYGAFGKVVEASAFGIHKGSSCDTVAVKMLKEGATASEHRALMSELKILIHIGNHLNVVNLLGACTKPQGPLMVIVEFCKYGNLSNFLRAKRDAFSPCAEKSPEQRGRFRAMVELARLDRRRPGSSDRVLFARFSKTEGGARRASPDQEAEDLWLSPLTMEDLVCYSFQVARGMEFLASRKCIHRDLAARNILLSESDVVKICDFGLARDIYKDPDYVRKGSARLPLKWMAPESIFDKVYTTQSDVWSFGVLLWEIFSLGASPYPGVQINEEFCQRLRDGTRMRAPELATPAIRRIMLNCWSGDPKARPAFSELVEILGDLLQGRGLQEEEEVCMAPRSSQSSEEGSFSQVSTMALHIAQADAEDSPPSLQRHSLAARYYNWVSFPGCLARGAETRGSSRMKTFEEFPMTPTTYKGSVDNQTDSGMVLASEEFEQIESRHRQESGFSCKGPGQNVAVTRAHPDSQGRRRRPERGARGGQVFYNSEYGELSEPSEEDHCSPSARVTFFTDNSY

With `CCOc1ccc2c(-c3ccnc(Nc4cc(OC)cc(C(F)(F)F)c4)n3)cnn2n1`, the inhibition in assay [1] is 26.5%; in assay [2], 1.06%; in assay [3], 2.42%; in assay [4], 1.26%; in [5], 0.94%; in [6], -0.49%. Also, the inhibition in assay [7] stood at 1.7%; in assay [8], 2.79%; in [9] it was 2.42%; in assay [10], 3.87%; in assay [11], 7.2%; in assay [12], 0.53%. For the same compound, the inhibition in assay [13] was 1.68%; in assay [14], -0.36%; in assay [15], 17%; in assay [16] it was 15.8%; in assay [17], 22.8%; in assay [18] it was 2.34%. Besides, the inhibition in [19] is 17.2%; in assay [20], 3.33%.

`CC1=C(C(=O)Nc2ccc3[nH]ncc3c2)C(c2ccc(F)cc2)N=C(c2ccc(C(F)(F)F)nc2)N1` (stereo not given): the inhibition in assay [1] came out at 3.45%; in [2], 1.75%; in assay [3] it was 1.45%; in [4], 3.41%; in assay [5], 2.65%; in assay [6], 1.87%. For the same compound, the inhibition is -0.45% in assay [7]; 3.08% in assay [8]; 2.92% in [9]; 2.7% in assay [10]; -1.51% in assay [11]; 1.85% in [12]. The inhibition in assay [13] came out at 1.78%; in assay [14] it was 3.99%; in assay [15], 1.9%; in assay [16] it was 1.85%; in assay [17], 0.82%; in [18], 3.03%. Moreover, the inhibition is 2.25% in assay [19] and 4.17% in [20].
